The whole screen tested about 360,000 compounds, of which about 4,600 (1.3%) were called active. Many of the other results were omitted from the sample, so actives are more common in it than they were. Unmarked numbers belong to inactive results.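 How the source made its calls: active means percent inhibition above its own plate's cutoff, namely the mean of that plate's compound wells plus 3 SD; inactive means the rest.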

The target in this experiment is Muscarinic acetylcholine receptor M1 (Homo sapiens) (UniProt P11229). Nature of the experiment: human M1 muscarinic receptor antagonists, primary screen, CHO-K1 cells, Fluo-8 calcium fluorescence, 1536-well (AID 588852).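 Further: peak over basal fluorescence ratio during 140 s after agonist addition; 0% = ACh EC80 plus DMSO and 100% = DMSO alone without agonist.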 The following applies: CHO-K1 hM1, Fluo-8 calcium fluorescence, ACh EC80 antagonist; at 3 µM; active compounds read high.
Chain of Muscarinic acetylcholine receptor M1 (Homo sapiens) (P11229 whole entry, looked up): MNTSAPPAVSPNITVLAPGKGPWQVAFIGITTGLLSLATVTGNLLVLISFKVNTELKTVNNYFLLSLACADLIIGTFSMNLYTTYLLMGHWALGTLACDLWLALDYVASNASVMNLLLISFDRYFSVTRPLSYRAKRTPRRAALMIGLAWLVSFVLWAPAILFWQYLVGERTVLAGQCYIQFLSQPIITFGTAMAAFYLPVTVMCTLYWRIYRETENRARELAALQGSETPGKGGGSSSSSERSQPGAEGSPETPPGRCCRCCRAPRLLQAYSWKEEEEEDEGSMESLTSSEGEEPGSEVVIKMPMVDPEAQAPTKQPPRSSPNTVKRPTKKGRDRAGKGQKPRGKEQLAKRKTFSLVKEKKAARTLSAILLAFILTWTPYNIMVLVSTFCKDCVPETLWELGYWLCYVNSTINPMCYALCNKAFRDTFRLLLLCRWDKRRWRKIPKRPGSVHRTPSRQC
For the compound `CC1CN(C(=O)c2ccc3c(c2)OCO3)OC(c2ccccc2)O1` (stereo not given), the inhibition is 1.63%.

In the case of `Cc1cc(C)c(C)c(S(=O)(=O)Nc2cccnc2)c1C`, the inhibition was -12.2%.

Take `COc1cc(C(=O)NCc2ccc3c(c2)cc(C)n3C)cc(OC)c1OC`: the inhibition was -1.03%.

Regarding `COc1ccc([N+](=O)[O-])cc1C1NN=C(c2cccc3ccccc23)S1` (stereo not given), the inhibition is -11%.

Regarding `COc1ccc(CC(=O)Nc2nc(-c3ccc(F)c(F)c3)cs2)cc1OC`, the inhibition is 37.2% (active).

On to `CC#CC[N+](C)(C)CCCCCC`, for which the inhibition was -12.7%.

Take `COC(=O)c1ccc(CN2C(=O)C(Cc3ccccc3)ON=C2c2ncccc2C)o1` (stereo not given): the inhibition was 0.28%.

In the case of `C/C(=N\NC(=O)c1ccc2ccccc2c1)c1cccnc1`, the inhibition is -15.4%.

`COc1ccc(C(c2nnnn2C2CCCC2)N2CCN(C/C=C/c3ccccc3)CC2)cc1` (stereo not given): the inhibition is 48.7% (active).

Regarding `COc1cc(NC(=O)c2cc(-c3ccc(F)cc3OC(C)C)n[nH]2)cc(OC)c1OC`, the inhibition was 8.53%.

Regarding `O=C(CC[C@H]1O[C@@H](n2ccc(=O)[nH]c2=O)[C@H](O)[C@@H]1O)N[C@H](Cc1ccccc1)C(=O)NCCCN1CCCC1=O`, the inhibition was -9.33%.

Take `O=C(Cn1cnc2ccccc2c1=O)NCC1COc2ccccc2O1` (stereo not given): the inhibition was -3.89%.

Take `Cc1cc(NC(=O)COC(=O)c2ccc(F)c(S(=O)(=O)N3CCOCC3)c2)no1`: the inhibition is -35%.

`CCn1ccnc1CN(C)C(=O)c1ccc2nc(Cc3ccc(OC)cc3)oc2c1`: the inhibition is 56.1% (active).

As for `Cc1cccc(C(=O)OC(C)CN2CCN(C)CC2)c1` (stereo not given), the inhibition was -1.32%.

Consider `COc1ccccc1-n1c(SCC(=O)Nc2cccc(C(=O)O)c2)nnc1-c1ccccc1O`, for which the inhibition is -23.3%.

Consider `CC(NC(=O)Nc1ccccc1)c1ccccc1` (stereo not given), for which the inhibition is -2.37%.

For `COc1ccc(S(=O)(=O)N2CCCCCC2)cc1C(=O)N(C)Cc1cccc(OC)c1OC`, the inhibition is -2.19%.

As to `CC(=O)c1nn(-c2ccccc2)c(=Nc2ccccc2)cc1C`, the inhibition is 2.25%.

Regarding `Cc1ccc(S(=O)(=O)N2CCOCC2)cc1C(=O)OC1CCCCC1=O` (stereo not given), the inhibition was 0.72%.

For the compound `CCCCn1nnnc1C(c1cccc(OC)c1OC)N1CCN(C/C=C/c2ccccc2)CC1` (stereo not given), the inhibition was 34.7%.

`CC12CCC(=O)C=C1CCC1C2C(O)CC2(C)C1CCC2(O)C(O)CO` (stereo not given): the inhibition is -14.1%.

Take `Cc1nc2nc(C)c(NS(=O)(=O)c3ccc(C(C)(C)C)cc3)c(=O)n2[nH]1`: the inhibition is 20.2% (active).

As to `Cc1cc(C)cc(NC(=O)C(c2ccccc2)N2CCN(CC(=O)N3CCCC3)CC2)c1` (stereo not given), the inhibition is 3.45%.

For the compound `COc1cccc(NC(=O)Nc2nnc(N3CCCCC3C)s2)c1` (stereo not given), the inhibition is -9.08%.

`Cc1ccc(OCCCCN2CCCCC2)c(Br)c1`: the inhibition was 22.6%.

Regarding `Cc1c(CN2CCCC(C(=O)c3cccc(Cl)c3)C2)c(=O)n(-c2ccccc2)n1C` (stereo not given), the inhibition was 27.6% (active).

Regarding `COc1ccccc1N1CCN(CC(=O)Nc2ccnn2C2CCCC2)CC1`, the inhibition is -12.8%.

With `CCN1CN(Cc2ccccc2)CNC1=S`, the inhibition was 0.26%.

On to `COc1cc(CC(=O)Nc2nc(-c3ccc(F)c(F)c3)cs2)cc(OC)c1OC`, for which the inhibition is 32.3% (active).

For the compound `CCOC(=O)N1CCN(Cc2nnc(-c3ccccc3Cl)o2)CC1`, the inhibition was -15.1%.

Turning to `CSCCC(NC(=O)c1ccccc1)C(=O)N1CCCCCCC1` (stereo not given), the inhibition is -10.3%.

Regarding `CCNC(=S)NNC(=O)C1CCN(Cc2ccccc2)CC1`, the inhibition was -7.27%.

With `CCCN1CNC(=S)N(CCc2ccccc2)C1`, the inhibition was -6.28%.

Take `COC(=O)c1ccccc1Sc1c(/C=N/OCc2ccc(Cl)cc2)c(C(F)(F)F)nn1C`: the inhibition is 6.15%.

On to `O=C(c1ccco1)N1CCN(C(=O)C2c3ccccc3Oc3ccccc32)CC1`, for which the inhibition is 11.3%.

In the case of `O=C(/C=C(O)/C=C/c1ccc(O)cc1)/C=C/c1ccc(O)cc1`, the inhibition is 33.7% (active).

Turning to `CCCCC[C@@H]1C=C(C(=O)OCC)[C@H](c2ccccc2)N1S(=O)(=O)c1ccc(C)cc1`, the inhibition was 7.33%.

Consider `CC(C)c1ccc2oc(=O)cc(CN3CCN(Cc4ccccc4)CC3)c2c1`, for which the inhibition is -7.34%.

For the compound `O=C(/C=C/[C@H]1O[C@@H](n2cnc3c(NC(=O)c4ccccc4)ncnc32)[C@H](O)[C@@H]1O)NCc1ccccc1`, the inhibition was -2.88%.

On to `COc1ccccc1N1CCN(CCCCOc2ccc(F)cc2)CC1`, for which the inhibition is 30.4% (active).

Take `COc1ccc(S(=O)(=O)Nc2cc(C)on2)cc1NC(C)=O`: the inhibition is -12.3%.

With `O=C(CN1CCCCC1)N1c2ccccc2Sc2ccc(C(F)(F)F)cc21`, the inhibition was 96.8% (active).

In the case of `Nc1ncnc2c1ncn2[C@@H]1O[C@H](C(=O)NCC(F)(F)F)[C@@H](O)[C@H]1O`, the inhibition is -26.1%.

With `COc1ccc(N2CCN(C(=O)COc3ccc4c(C)cc(=O)oc4c3)CC2)cc1`, the inhibition is -5.75%.

On to `O=C(Nc1nnc([C@H]2C[C@H](O)[C@@H](CO)O2)s1)c1cccc(Cl)c1`, for which the inhibition was -7.54%.

For `O=C(CSc1nc2ccccc2c(=O)n1CCCO)N1CCc2ccccc21`, the inhibition is -9.53%.

For `CCCCN(C)C(=O)c1ccc2c(c1)N(CC)C(=O)c1ccccc1S2(=O)=O`, the inhibition was 37.7% (active).

Take `Cc1nc2ccc(C(=O)N(C)CC3CCCN(CCc4ccc(Cl)cc4)C3)cc2[nH]1` (stereo not given): the inhibition was 17.1%.

Regarding `CC12CN(Cc3ccccc3)CC(C)(CN(Cc3ccccc3)C1)C2=NO`, the inhibition was 38.2% (active).

Consider `CC(=O)c1cccc(OCc2cc(C(=O)NC(C)Cc3cccnc3)no2)c1` (stereo not given), for which the inhibition was 18.6%.

For `CC(=O)Nc1ccc(-c2cn3cccnc3n2)cc1`, the inhibition is -2.56%.

For the compound `CN1/C(=c2/s/c(=C3/C(=O)N(c4ccccc4)NC3=Nc3ccccc3)n(C)c2=O)C(C)(C)c2ccccc21`, the inhibition is 12.2%.

Regarding `CCOc1ccc2[nH]c(=S)sc2c1`, the inhibition was -3.12%.

For `O=C(Nc1cccc(Cl)c1N1CCOCC1)c1ccc2c(c1)OCCO2`, the inhibition is -6.53%.

As for `OCCC1CN(Cc2ccc3nsnc3c2)CCN1C1CCCC1` (stereo not given), the inhibition was 45.8% (active).

As to `CCCOc1ccc(N2CC(C(=O)Nc3ccccn3)CC2=O)cc1` (stereo not given), the inhibition is -17.6%.

As to `c1ccc(CNCc2ccc(CNCc3ccccc3)cc2)cc1`, the inhibition was 2.12%.

On to `O=C(COc1ccc(Cl)cc1)NC(=S)Nc1ccccc1N1CCOCC1`, for which the inhibition is 1.11%.

Turning to `Cc1ccc(NC(=O)[C@H](Cc2ccccc2)NC(=O)CC[C@H]2O[C@@H](n3ccc(=O)[nH]c3=O)[C@H](O)[C@@H]2O)cc1C`, the inhibition is -1.88%.

What is called inhibition is the relative decrease from the control value, in per cent.

The record behind these values is PubChem BioAssay AID588852 (The Scripps Research Institute Molecular Screening Center, 2011).
